Out of some 360,000 compounds screened, about 2,600 (0.72%) were called active. Not shown: some 5% with an inconclusive outcome. Calls follow the shape of the dose curve; as a rule, active = well fitted inhibition curve with a large enough effect; inconclusive = small, poorly fitted or top-dose-only effect; inactive = no such curve, though single readings can be large or run the other way. This excerpt belongs to a sample that is enriched for actives.
% is scaled to controls: 0 for no effect and ±100 for the full control effect; potency is read from the fitted curve at half-maximal effect.

The test is described as follows: Primary qHTS for Inhibitors of ATXN expression. Also: nearly all actives have a fitted effect of over 55% in size. The settings on record: HEK-293 ATXN2-luciferase reporter, luminescence, 24 h; series mostly up to 57 µM; activity change, negative = inhibition: at the top concentration. In short, it runs like this: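 ATXN2-luciferase reporter cells (luciferase flanked by upstream and downstream ATXN2 gene portions) were treated 24 h at 37 °C with compounds at up to 57 uM. SteadyGlo luminescence gave expression; GF-AFC fluorescence gave viability.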
(qHTS replaces the single test concentration by a dilution series.)
As to `CN(C)CCN(C(=O)C1CCCCC1)c1nc2cc3c(cc2s1)OCO3`, the “activity change, negative = inhibition” value was -25.9% (inactive).

For `COc1ccc(NC(=O)CCC(=O)Nc2cc(OC)c(NC(=O)c3ccco3)cc2OC)c(OC)c1`, the “activity change, negative = inhibition” value is -5.94% (inactive).

As for `COc1cccc(CNCc2c(C(=O)O)n(Cc3ccc(C)cc3)c3cc(C)ccc23)c1OC`, the “activity change, negative = inhibition” value is 5.45% (inactive).

As for `O=C1NC[C@H](Cc2ccc(O)cc2)N(C[C@@H]2CCCN2C[C@H](Cc2ccccc2)N2C[C@H](Cc3ccccc3)N(CC3CCCCC3)C(=O)C2=O)C1=O`, the “activity change, negative = inhibition” value is -3.12% (inactive).

Take `COc1cc(NC(=O)c2[nH]cnc2C(N)=O)cc(C(=O)Nc2cccc(C(F)(F)F)c2)c1`: the Potency is 10 µM (active).

For `O=[N+]([O-])c1ccc(C=Nc2ccc(Cl)cc2Cl)s1`, the Potency was 12.6 µM (active).

As to `O=C(COC(=O)CN1C(=O)C2CCCCC2C1=O)Nc1ccc(F)c(F)c1F` (centres undefined), the “activity change, negative = inhibition” value is -0.766% (inactive).

For `COc1ccc(CCNS(=O)(=O)c2cccc3cccnc23)cc1OC`, the “activity change, negative = inhibition” value is 1.2% (inactive).

Regarding `Cc1cc(Nc2cc(CN3CCOCC3)c3nc(C)c(Cc4ccc(Cl)cc4F)n3n2)n[nH]1`, the Potency is 19.3 µM (active).

As to `CCn1c(-c2nonc2N)nc2c(C#CC(C)(C)O)ncc(OC[C@H]3CCCNC3)c21`, the “activity change, negative = inhibition” value is -12.9% (inactive).

For `Cc1cc(O)ccc1-c1cc(C(=O)NCc2cc(C(F)(F)F)cc(C(F)(F)F)c2)[nH]n1`, the “activity change, negative = inhibition” value was -9.72% (inactive).

As to `CCc1ccc2c(c1)NC(=O)C2(C)Cc1ccc(OC(F)(F)F)cc1` (centres undefined), the Potency is 25.1 µM (active).

Consider `Cc1ccc(/C=N/NC(=O)C2=NNC(c3ccccc3)(c3ccccc3)C2)c(O)c1`, for which the Potency was 3.16 µM (active).

As to `COc1ccc(Cl)cc1N(C)C(=O)c1cc2c(=O)oc3ccc(C)cc3c2s1`, the “activity change, negative = inhibition” value is 6.73% (inactive).

Consider `O=C(CNC(=O)c1cccnc1)N/N=C/c1cc(Br)c(O)c(Br)c1`, for which the “activity change, negative = inhibition” value is 5.36% (inactive).

With `CCOc1ccc(CNCCSc2nnnn2C)cc1`, the “activity change, negative = inhibition” value is 8.83% (inactive).

Turning to `CC1=C(C(=O)N(C(C)C)C(C)C)CC(CC(=O)NCCCCc2ccccc2)C(=O)N1CCC1=CCCCC1` (centres undefined), the “activity change, negative = inhibition” value was -11.7% (inactive).

Regarding `N#C/C=C/N1CCN(Cc2ccc3c(c2)OCO3)CC1`, the “activity change, negative = inhibition” value is 12.5% (inactive).

Consider `COc1cccc(NC(=O)c2csnn2)c1`, for which the “activity change, negative = inhibition” value is 20.7% (inactive).

Turning to `CCOc1ccc(Nc2oc(/C=C/c3ccc(F)cc3)nc2C#N)cc1`, the “activity change, negative = inhibition” value is -1.28% (inactive).

Regarding `CCC(=O)Nc1c(C(=O)N2CCN(c3ccc(F)cc3)CC2)oc2ccccc12`, the “activity change, negative = inhibition” value was 2.94% (inactive).

In the case of `CCc1ccc(OC2(C)CCN(CCOc3ccc(C)cc3)C2)cc1` (centres undefined), the “activity change, negative = inhibition” value was -24.5% (inactive).

`CCCC(C(=O)OCCN(CC)CC)(c1ccccc1)c1ccccc1`: the Potency was 31.6 µM (active).

Consider `Cc1onc(C(=O)NCc2ccc(F)cc2)c1[N+](=O)[O-]`, for which the “activity change, negative = inhibition” value was -8.25% (inactive).

In the case of `COc1cc(C(=O)OC(C)C(=O)NCC2CCCCC2)cc(NC(=O)c2ccco2)c1OC` (centres undefined), the Potency was 25.1 µM (active).

In the case of `Cc1ccc2nc(-c3ccco3)c(Cc3cccc(Cl)c3)n2c1`, the “activity change, negative = inhibition” value was -20% (inactive).

For the compound `CN(c1ccccc1)S(=O)(=O)c1ccc(Cl)c(C(=O)NCCc2c[nH]c3ccccc23)c1`, the “activity change, negative = inhibition” value was 0.602% (inactive).

Consider `Cc1cccc(N2CCN(C(=O)c3ccc4c(c3)CCN4S(=O)(=O)c3ccccc3)CC2)c1C`, for which the “activity change, negative = inhibition” value is -26.9% (inactive).

For `CCCOc1cccc(C(=O)Nc2cccc(NC(=O)c3ccc(C(C)(C)C)cc3)c2)c1`, the “activity change, negative = inhibition” value was 31.1% (inactive).

As for `CC(=O)O[C@]1(C(C)=O)CC[C@@H]2[C@@H]3C[C@H](C)C4=CC(=O)CC[C@]4(C)[C@H]3CC[C@@]21C`, the “activity change, negative = inhibition” value was 11.3% (inactive).

In the case of `CN(C)S(=O)(=O)c1ccc(Oc2ccc(S(=O)(=O)N(C)C)cc2)cc1`, the “activity change, negative = inhibition” value was -15.9% (inactive).

Consider `O=C(CSc1ncn[nH]1)Nc1ccc(Br)cc1Br`, for which the “activity change, negative = inhibition” value was 20.4% (inactive).

`Clc1cccc(-n2ncc3c(NCCc4ccccc4)ncnc32)c1`: the “activity change, negative = inhibition” value is 8.97% (inactive).

`COc1ccc(Cc2nnc(SC)[nH]c2=O)cc1`: the “activity change, negative = inhibition” value is -0.583% (inactive).

With `NN=C(NN=Cc1ccccc1)c1ccccc1`, the “activity change, negative = inhibition” value is 59.1% (inactive).

As for `CN[C@@H]1[C@@H](O)[C@@H](O[C@@H]2[C@H](O)[C@H](O[C@H]3OC(CN)=CC[C@H]3N)[C@@H](N)C[C@H]2N)OCC1(C)O` (some centres undefined), the “activity change, negative = inhibition” value was 12.2% (inactive).

For the compound `O=C1Nc2ccccc2NC(c2ccc3c(c2)OCO3)=C1N(Cc1ccc(F)cc1)C(=O)c1ccco1`, the “activity change, negative = inhibition” value is -10.1% (inactive).

Turning to `CC(C)CCNC(=O)CSc1nc2ccccc2nc1Cc1ccc(Cl)cc1`, the “activity change, negative = inhibition” value is 8.32% (inactive).

As for `COc1cccc(NC(=O)C2CCN(c3cc(C)nc4c(-c5ccc(Cl)cc5)c(C)nn34)CC2)c1`, the “activity change, negative = inhibition” value was 4.91% (inactive).

On to `Oc1ccc2ccccc2c1N=Nc1nccs1`, for which the Potency is 3.55 µM (active).

As to `C=CCN(CC=C)C(=O)CN1C(=O)c2ccccc2C1=O`, the “activity change, negative = inhibition” value was 4.2% (inactive).

For `c1ccc2c(c1)C(=NC1CCCCC1)NC2=NC1CCCCC1`, the Potency is 28.2 µM (active).

`COc1ccc(/C=C2\SC(=O)N(CCC(=O)NC3CCS(=O)(=O)C3)C2=O)cc1` (centres undefined): the “activity change, negative = inhibition” value was 24.1% (inactive).

On to `CSc1ccccc1NC(=O)CCS(=O)(=O)c1nc(-c2cccs2)cc(C(F)(F)F)n1`, for which the “activity change, negative = inhibition” value was 11.6% (inactive).

Consider `Cc1cc(C)n(-c2nnc(N3CCN(c4ccccc4)CC3)nn2)n1`, for which the “activity change, negative = inhibition” value is 6.31% (inactive).

On to `O=C(NCCC1=CCCCC1)c1ccc2c(c1)N(Cc1ccccc1F)C(=O)c1ccccc1S2(=O)=O`, for which the “activity change, negative = inhibition” value was -14.3% (inactive).

For the compound `CCC(=O)N1CCc2cc(S(=O)(=O)NC(CC(C)C)C(=O)NCCc3cccc(C)c3)ccc21` (centres undefined), the “activity change, negative = inhibition” value was -19.1% (inactive).

As to `CN(C)c1ccc(NC(=O)CSc2nc(-c3ccco3)cc(C(F)(F)F)n2)cc1`, the “activity change, negative = inhibition” value was 2.66% (inactive).

For `Cc1cc(NC(=O)/C=C/C(=O)N(CC(=O)NC2CCCC2)c2ccc(F)cc2)no1`, the “activity change, negative = inhibition” value was -16.6% (inactive).

Consider `Cc1ccc(S(=O)(=O)c2c(Nc3cccc(Cl)c3)sc(C(=O)c3ccc4c(c3)OCO4)c2N)cc1`, for which the “activity change, negative = inhibition” value was -24.7% (inactive).

Regarding `CNC(=O)c1ccsc1NC(=O)c1ccc(S(=O)(=O)N2CCOCC2)cc1`, the “activity change, negative = inhibition” value is 8.05% (inactive).

`Cn1cc(C(=O)c2ccc(Cl)cc2Cl)cc1C(=O)NN`: the “activity change, negative = inhibition” value was -21.5% (inactive).

As to `COC(=O)Nc1nc2ccc(C(=O)C3CC3)cc2[nH]1`, the “activity change, negative = inhibition” value was 0.457% (inactive).

`O=C(Nc1ccc2oc(-c3ccc(O)c(Br)c3)nc2c1)c1cc2ccccc2o1`: the “activity change, negative = inhibition” value is 10.1% (inactive).

Values taken from PubChem BioAssay AID1745845 (National Center for Advancing Translational Sciences (NCATS), 2022).
